According to PubChem BioAssay AID1159580 (chemical genetic matrix, 2015):
Several values for one entry are separate records, joined by “and”; a condition that tells them apart may be missing. Equal values may be shown once. Hit rate of the full screen: of about 5,500 compounds, about 2,000 (36%) were called active. Another 18% or so got no clear call; they are omitted. Rule as the data show it: active = normalized growth mostly below about 0.91 (no sharp cut-off); inconclusive = no clear call, values can overlap the other calls; inactive = mostly above about 0.92. This is one part of the list.

Assay: chemical genetic growth profiling, strain panel (AID 1159580);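 also: tested at 20 µM; growth read once vehicle control cultures reached saturation at 30 °C; 1 = growth at the plate median or of vehicle wells; lower values mean less growth of the strain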
Conditions: S. cerevisiae deletion strains, growth OD

Measured: normalized growth

COC(=O)C[C@H]1C(C)(C)[C@@H](OC(C)=O)[C@@H]2CC3C4CC(=O)O[C@@H](c5ccoc5)[C@]4(C)CCC3[C@@]1(C)C2=O (some centres not stated)
inactive: locus YAL013W, strain DEP1, active compounds read low 1 | locus YAL021C, strain ccr4, active compounds read low 0.979 | locus YAL026C, strain drs2, active compounds read low 1.01 | locus YAL030W, strain snc1, active compounds read low 1 | locus YBL061C, strain skt5, active compounds read low 1.02 | locus YBR009C, strain hhf1, active compounds read low 0.988 | locus YBR021W, strain FUR4, active compounds read low 0.965 | locus YBR023C, strain chs3, active compounds read low 1.02 | locus YBR171W, strain sec66, active compounds read low 1.03 | locus YBR229C, strain ROT2, active compounds read low 0.999 | locus YBR231C, strain swc5, active compounds read low 1.01 | locus YBR279W, strain paf1, active compounds read low 1.01 | locus YCL011C, strain gbp2, active compounds read low 1 | locus YCL016C, strain dcc1, active compounds read low 1.01 | locus YCL029C, strain bik1, active compounds read low 0.973 | locus YCL069W, strain vba3, active compounds read low 1.01 | locus YCR088W, strain abp1, active compounds read low 1.01 | locus YDL005C, strain med2, active compounds read low 1.01 | locus YDL035C, strain GPR1, active compounds read low 0.995 | locus YDL040C, strain nat1, active compounds read low 1.01 | locus YDL074C, strain BRE1, active compounds read low 0.985 | locus YDL101C, strain DUN1, active compounds read low 1.02 | locus YDL134C, strain PPH21, active compounds read low 1.04 | locus YDL185W, strain tfp1, active compounds read low 1.02 | locus YDL192W, strain arf1, active compounds read low 0.989 | locus YDR001C, strain nth1, active compounds read low 1.01 | locus YDR069C, strain doa4, active compounds read low 1.01 | locus YDR101C, strain arx1, active compounds read low 0.996 | locus YDR137W, strain rgp1, active compounds read low 1.01 | locus YDR159W, strain sac3, active compounds read low 1.03 | locus YDR162C, strain NBP2, active compounds read low 1.01 | locus YDR195W, strain ref2 0.98 | locus YDR297W, strain sur2, active compounds read low 0.999 | locus YDR318W, strain mcm21, active compounds read low 1.01 | locus YDR334W, strain swr1, active compounds read low 1.01 | locus YDR335W, strain msn5, active compounds read low 1.04 | locus YDR388W, active compounds read low 1.02 | locus YDR392W, strain spt3, active compounds read low 1.02 | locus YDR502C, strain sam2, active compounds read low 1.04 | locus YEL003W, strain gim4, active compounds read low 1.01 | locus YEL037C, strain rad23, active compounds read low 1.01 | locus YEL061C, strain CIN8 (second series), active compounds read low 1.01 | locus YEL061C, strain CIN8, active compounds read low 0.995 | locus YER015W, strain faa2, active compounds read low 1 | locus YER016W, strain bim1, active compounds read low 1.01 | locus YER110C, active compounds read low 1.02 | locus YER111C, strain swi4, active compounds read low 1.02 | locus YER155C, strain BEM2 (second series), active compounds read low 1.03 | locus YER155C, strain BEM2, active compounds read low 1 | locus YER167W, strain BCK2, active compounds read low 0.996 | locus YFR010W, strain ubp6, active compounds read low 1 | locus YGL078C, strain dbp3, active compounds read low 1.01 | locus YGL086W, strain mad1, active compounds read low 1.01 | locus YGL167C, strain pmr1, active compounds read low 1.02 | locus YGL173C, strain kem1, active compounds read low 1.02 | locus YGL227W, strain vid30, active compounds read low 1.02 | locus YGL240W, strain doc1, active compounds read low 1.03 | locus YGL248W, strain PDE1, active compounds read low 1.04 | locus YGL253W, strain hxk2, active compounds read low 1.01 | locus YGR135W, strain pre9, active compounds read low 1.07 | locus YGR252W, strain gcn5, active compounds read low 1.05 | locus YHR013C, strain ard1, active compounds read low 1.02 | locus YHR027C, strain rpn1, active compounds read low 1.02 | locus YHR030C, strain SLT2, active compounds read low 0.994 and 1.02 | locus YHR079C, strain IRE1 (second series), active compounds read low 1.01 | locus YHR079C, strain IRE1, active compounds read low 1.01 | locus YHR094C, strain hxt1, active compounds read low 1.01 | locus YHR129C, strain ARP1, active compounds read low 1.01 | locus YHR142W, strain chs7, active compounds read low 0.997 | locus YHR200W, strain rpn10, active compounds read low 1 | locus YIL066C, strain RNR3, active compounds read low 0.997 | locus YIL073C, strain SPO22, active compounds read low 1.01 | locus YIL125W, strain kgd1, active compounds read low 1 | locus YIR030C, strain dcg1, active compounds read low 1.01 | locus YJL092W, strain hpr5, active compounds read low 1.01 | locus YJL095W, strain BCK1 (second series), active compounds read low 1 | locus YJL095W, strain BCK1, active compounds read low 1.04 and 1.01 | locus YJL115W, strain asf1, active compounds read low 1.01 | locus YJL129C, strain trk1, active compounds read low 1.01 | locus YJL134W, strain LCB3, active compounds read low 0.99 | locus YJL154C, strain vps35, active compounds read low 1 | locus YJL164C, strain tpk1, active compounds read low 1 | locus YJL166W, strain qcr8, active compounds read low 0.999 | locus YJL168C, strain set2, active compounds read low 1.02 | locus YJL187C, strain SWE1 (second series), active compounds read low 1.05 | locus YJR066W, strain TOR1, active compounds read low 0.963 | locus YKL009W, strain mrt4, active compounds read low 0.998 | locus YKL068W, active compounds read low 1.01 | locus YKL085W, strain MDH1 (second series), active compounds read low 1 | locus YKL085W, strain MDH1, active compounds read low 1 | locus YKL160W, strain elf1, active compounds read low 1.02 | locus YKL190W, strain CNB1, active compounds read low 1 | locus YKR001C, strain vps1, active compounds read low 0.995 | locus YKR026C, strain gcn3, active compounds read low 1.01 | locus YKR091W, strain srl3, active compounds read low 1.01 | locus YLL001W, strain dnm1, active compounds read low 1.01 | locus YLL026W, active compounds read low 1 | locus YLL041C, strain sdh2, active compounds read low 1 | locus YLR027C, strain aat2, active compounds read low 0.999 | locus YLR039C, strain RIC1, active compounds read low 0.993 | locus YLR058C, strain SHM2, active compounds read low 1.02 | locus YLR102C, strain apc9, active compounds read low 1.02 | locus YLR113W, strain HOG1, active compounds read low 0.988 | locus YLR221C, strain rsa3, active compounds read low 0.999 | locus YLR258W, strain gsy2, active compounds read low 1.01 | locus YLR262C, strain YPT6 (second series), active compounds read low 0.955 | locus YLR268W, strain sec22, active compounds read low 0.985 | locus YLR320W, strain mms22, active compounds read low 1.02 | locus YLR342W, strain FKS1, active compounds read low 1 | locus YLR357W, strain rsc2, active compounds read low 1.03 | locus YLR370C, strain arc18, active compounds read low 1.02 | locus YLR371W, strain rom2, active compounds read low 0.989 | locus YLR384C, strain iki3, active compounds read low 1.02 | locus YLR418C, strain cdc73, active compounds read low 1.04 | locus YML016C, strain PPZ1, active compounds read low 1.01 | locus YML032C, strain rad52, active compounds read low 0.994 | locus YML120C, strain ndi1, active compounds read low 1.02 | locus YML124C, strain tub3, active compounds read low 1.01 | locus YMR058W, strain fet3, active compounds read low 1.01 | locus YMR078C, strain ctf18, active compounds read low 1.02 | locus YMR125W, strain sto1, active compounds read low 1.01 | locus YMR129W, active compounds read low 0.999 | locus YMR205C, strain PFK2, active compounds read low 1 | locus YMR223W, strain ubp8, active compounds read low 1.01 | locus YMR231W, strain pep5, active compounds read low 1.01 | locus YMR307W, strain GAS1, active compounds read low 0.876 | locus YNL067W, strain RPL9B, active compounds read low 1.05 | locus YNL071W, strain lat1, active compounds read low 1.02 | locus YNL183C, strain NPR1, active compounds read low 0.981 | locus YNL209W, strain ssb2, active compounds read low 0.996 | locus YNL233W, strain BNI4, active compounds read low 0.988 | locus YNL248C, strain rpa49, active compounds read low 1 | locus YNL250W, strain rad50, active compounds read low 1.04 | locus YNL271C, strain bni1, active compounds read low 1.01 | locus YNL298W, strain CLA4, active compounds read low 1.01 | locus YNL307C, strain MCK1, active compounds read low 1.03 | locus YNL322C, strain KRE1 (second series), active compounds read low 1.02 | locus YNR049C, strain mso1, active compounds read low 0.996 | locus YNR052C, strain pop2, active compounds read low 1.04 | locus YOL012C, strain htz1 0.967 | locus YOL147C, strain pex11, active compounds read low 1.01 | locus YOR001W, strain rrp6, active compounds read low 1.01 | locus YOR061W, strain CKA2, active compounds read low 0.992 | locus YOR069W, strain VPS5, active compounds read low 1 | locus YOR070C, strain gyp1, active compounds read low 1.01 | locus YOR080W, strain dia2, active compounds read low 1.01 | locus YOR083W, strain WHI5, active compounds read low 1.02 | locus YOR106W, strain vam3, active compounds read low 0.988 | locus YOR136W, strain idh2, active compounds read low 1.02 | locus YOR144C, strain elg1, active compounds read low 1.02 | locus YOR184W, strain ser1, active compounds read low 0.973 | locus YOR231W, strain MKK1, active compounds read low 1.01 | locus YOR265W, strain rbl2, active compounds read low 1.01 | locus YOR270C, strain vph1, active compounds read low 0.902 | locus YOR290C, strain snf2, active compounds read low 1.02 | locus YOR316C, strain cot1, active compounds read low 1.02 | locus YPL051W, strain arl3, active compounds read low 1.02 | locus YPL078C, strain atp4, active compounds read low 1.03 | locus YPL106C, strain sse1, active compounds read low 1.02 | locus YPL240C, strain hsp82, active compounds read low 1 | locus YPL241C, strain CIN2, active compounds read low 0.988 | locus YPL256C, strain CLN2, active compounds read low 0.996 | locus YPR119W, strain clb2, active compounds read low 1.01 | locus YPR141C, strain kar3, active compounds read low 1.01 | locus YPR163C, strain tif3, active compounds read low 1.03 | locus YPR167C, strain met16, active compounds read low 1.02 | strain wtn01, active compounds read low 1
